PubChem BioAssay (NCATS)

These molecules were tested against Cytochrome P450 3A4 (Homo sapiens) (UniProt P08684) (assay: qHTS Assay for Activators of Cytochrome P450 3A4 (AID 885; note: nearly all actives have a fitted effect of over 65% in size)). Conditions: recombinant CYP3A4, Luciferin-PPXE luminescence, 60 min; series mostly up to 57.1 µM; activity change, positive = activation: at the top concentration; active = well fitted activation curve with a large enough effect; inconclusive = small, poorly fitted or top-dose-only effect; inactive = no such curve, though single readings can be large or run the other way.
Procedure, shortened: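 Quantitative HTS format: compounds preincubated with 20nM human CYP3A4 and Luciferin-PPXE substrate at KM, reaction started by NADPH regeneration, stopped after 60 min, luciferase luminescence read 20 min later.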

Sequence of Cytochrome P450 3A4 (Homo sapiens) (P08684 whole entry, looked up): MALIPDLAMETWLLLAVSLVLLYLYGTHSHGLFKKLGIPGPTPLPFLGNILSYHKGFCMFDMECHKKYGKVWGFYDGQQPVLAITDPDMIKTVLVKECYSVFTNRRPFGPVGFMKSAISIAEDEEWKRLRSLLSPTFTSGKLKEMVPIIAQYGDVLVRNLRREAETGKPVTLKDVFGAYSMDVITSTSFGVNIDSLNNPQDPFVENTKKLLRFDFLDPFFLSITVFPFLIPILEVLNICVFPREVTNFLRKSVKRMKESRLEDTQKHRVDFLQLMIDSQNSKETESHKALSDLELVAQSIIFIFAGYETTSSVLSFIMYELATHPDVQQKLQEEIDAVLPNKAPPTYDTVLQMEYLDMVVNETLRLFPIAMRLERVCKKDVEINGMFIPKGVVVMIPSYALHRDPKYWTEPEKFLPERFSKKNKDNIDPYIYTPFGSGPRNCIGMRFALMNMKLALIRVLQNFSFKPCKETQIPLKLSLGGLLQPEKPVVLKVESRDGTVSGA

Activity change, positive = activation, inactive:
CCCCCCN(C(=O)CCCCCN1C(=O)NC(c2ccc(-c3ccccc3)cc2)C(C(=O)OCc2ccccc2)=C1C)C(C(=O)NCCCC)c1ccc(O)c(C(=O)OC)c1 (centres undefined) -70.8%
COC(=O)c1ccc(C(/C=C/[C@@H](C)C(=O)NCCN2CCCC2)NC(=O)OCc2ccccc2)cc1 (some centres undefined) -81.6%
COC(=O)c1ccc(C(/C=C/[C@@H](C)C(=O)NCc2cc(C)n(C)n2)NC(=O)OCc2ccccc2)cc1 (some centres undefined) -61.6%
COCCNC(=O)[C@@]1(C)C=C[C@@H](Cc2ccccc2)N1C(=O)c1ccccc1 -60.3%
COC(=O)c1ccc(C(NC(=O)OCc2ccccc2)/C(=C/[C@@H](C)C(=O)NC2CCCCC2)c2cccnc2)cc1 (some centres undefined) -87.7%
C[C@]1(C(=O)NCCc2c[nH]c3ccccc23)C=C[C@@H](Cc2ccccc2)N1C(=O)c1ccccc1 -71.9%
C[C@@H]1C=C[C@](Cc2ccccc2)(C(=O)NCCN2CCOCC2)N1C(=O)c1ccccc1 -91.7%
CC(C)NC(=O)[C@@H]1C[C@@]1(C)[C@@H](NC(=O)OCc1ccccc1)c1ccccc1 -82.4%
COC(=O)[C@H](Cc1ccccc1)NC(=O)[C@]1(C)C[C@H]1[C@H](NC(=O)OCc1ccccc1)c1ccccc1 -85.4%
COC(=O)[C@H](Cc1ccccc1)NC(=O)[C@H]1C[C@@H]1[C@H](NC(=O)OCc1ccccc1)c1ccccc1 -86.5%
CC(=O)N1C2(C=CC1(C)C(=O)NCc1cc(F)cc(C(F)(F)F)c1)CCCCC2 (centres undefined) -102%
CC1(C(=O)NCCCNc2ncc(C(F)(F)F)cc2Cl)C=CC2(CCCCC2)N1C(=O)c1ccccc1 (centres undefined) -110%
CN(C)c1ccc(CNC(=O)C2(C)C=CCN2C(=O)c2ccccc2)cc1 (centres undefined) -73.6%
CC1(C(=O)NCCc2c[nH]c3ccccc23)C=CCN1C(=O)c1ccccc1 (centres undefined) -78.8%
COC(=O)c1ccc(C(NC(=O)OCc2ccccc2)/C(=C/[C@@H](C)C(=O)NCc2cccnc2)c2cccnc2)cc1 (some centres undefined) -82.8%
CC1(C(=O)NCC2CC2)C=CC2(CCCCC2)N1C(=O)c1ccccc1 (centres undefined) -95.9%
CCCCNC(=O)C(c1ccc(OCC(=O)OC)c(C(=O)OC)c1)N(CCc1ccccc1)C(=O)CCCCCN1C(=O)NC(c2ccc(-c3ccccc3)cc2)C(C(=O)OCc2ccccc2)=C1C (centres undefined) -74%
COC(=O)[C@H](Cc1ccccc1)NC(=O)[C@@]1(C)C[C@@H]1[C@@H](NC(=O)OCc1ccccc1)c1ccccc1 -89.5%
COC(=O)c1ccc(C(NC(=O)OCc2ccccc2)/C(F)=C/[C@@H](C)C(=O)NCCN2CCOCC2)cc1 (some centres undefined) -81.5%
CC(=O)N1CC=CC1(C)C(=O)NCc1cc(F)cc(C(F)(F)F)c1 (centres undefined) -71.2%
CCCCNC(=O)C(c1ccc(OCC(=O)OC)c(C(=O)OC)c1)N(Cc1ccccc1)C(=O)CCCCCN1C(=O)NC(c2ccc(-c3ccccc3)cc2)C(C(=O)OCc2ccccc2)=C1C (centres undefined) -71.8%
COC(=O)c1ccc(C(NC(=O)OCc2ccccc2)/C(F)=C/[C@@H](C)C(=O)NCCO)cc1 (some centres undefined) -86.1%
COC(=O)c1ccc(C(NC(=O)OCc2ccccc2)/C(=C/[C@@H](C)C(=O)NCc2nc3ccccc3n2C)c2cccnc2)cc1 (some centres undefined) -91.7%
Cc1ccc(CNC(=O)C2(CC(C)C)C=CCN2C(=O)c2ccccc2)o1 (centres undefined) -66.3%
C[C@@H]1C=C[C@](Cc2ccccc2)(C(=O)NCCc2c[nH]c3ccccc23)N1C(=O)c1ccccc1 -97.4%
CCCCCCN(C(=O)CCCCCN1C(=O)NC(c2ccc(C(C)(C)C)cc2)C(C(=O)OCc2ccccc2)=C1C)C(C(=O)NCCCC)c1ccc(OCC(=O)OC)c(C(=O)OC)c1 (centres undefined) -96.4%
CCCCCCN(C(=O)CCCCCN1C(=O)NC(c2ccc3ccccc3c2)C(C(=O)OCc2ccccc2)=C1C)C(C(=O)NCCCC)c1ccc(OCC(=O)OC)c(C(=O)OC)c1 (centres undefined) -96.6%
COC(=O)c1ccc(C(NC(=O)OCc2ccccc2)/C(C)=C/[C@@H](C)C(=O)NCc2cc(F)cc(F)c2)cc1 (some centres undefined) -87.9%
COC(=O)c1ccc(C(NC(=O)OCc2ccccc2)/C(C)=C/[C@@H](C)C(=O)N2CCN(C)CC2)cc1 (some centres undefined) -62.8%
